Results reported in PubChem BioAssay AID1159580 (chemical genetic matrix, 2015).
Where “and” joins values, the source holds several entries; their conditions need not be identical. Equal entries are not always repeated. Hit rate of the full screen: of about 5,500 compounds, about 2,000 (36%) were called active. Not shown: some 18% with an inconclusive outcome. No stated cut-off is given here; in the data, active means normalized growth mostly below about 0.91 (no sharp cut-off); inconclusive means no clear call, values can overlap the other calls; inactive means mostly above about 0.92. The list shows a part of the results.

Test: chemical genetic growth profiling, strain panel (AID 1159580);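 further: tested at 20 µM; growth read once vehicle control cultures reached saturation at 30 °C; 1 = growth at the plate median or of vehicle wells; lower values mean less growth of the strain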
Conditions: S. cerevisiae deletion strains, growth OD

Measured: normalized growth

O=C1CCC(N2C(=O)c3ccccc3C2=O)C(=O)N1 (stereo unspecified)
inactive: locus YAL013W, strain DEP1, active compounds read low 1.02 and 0.99 | locus YAL021C, strain ccr4, active compounds read low 0.999 | locus YAL026C, strain drs2, active compounds read low 1.01 | locus YAL030W, strain snc1, active compounds read low 1.01 | locus YAL040C, strain CLN3, active compounds read low 1.01 | locus YBL061C, strain skt5, active compounds read low 1.02 | locus YBR009C, strain hhf1, active compounds read low 1.03 | locus YBR021W, strain FUR4, active compounds read low 0.995 | locus YBR023C, strain chs3, active compounds read low 1.03 | locus YBR171W, strain sec66, active compounds read low 1.02 | locus YBR229C, strain ROT2, active compounds read low 1.01 | locus YBR231C, strain swc5, active compounds read low 1.01 | locus YBR279W, strain paf1, active compounds read low 1.03 | locus YCL011C, strain gbp2, active compounds read low 1.03 | locus YCL016C, strain dcc1, active compounds read low 1.03 | locus YCL029C, strain bik1, active compounds read low 0.989 | locus YCL061C, strain MRC1 (second series), active compounds read low 1 | locus YCL061C, strain MRC1, active compounds read low 1.01 | locus YCL069W, strain vba3, active compounds read low 1.02 | locus YCR088W, strain abp1, active compounds read low 1.01 | locus YDL005C, strain med2, active compounds read low 1.01 | locus YDL035C, strain GPR1, active compounds read low 1.02 | locus YDL040C, strain nat1, active compounds read low 1.02 | locus YDL074C, strain BRE1, active compounds read low 1.01 | locus YDL101C, strain DUN1, active compounds read low 1.02 | locus YDL134C, strain PPH21, active compounds read low 1.01 | locus YDL185W, strain tfp1, active compounds read low 0.99 | locus YDL192W, strain arf1, active compounds read low 0.992 | locus YDR001C, strain nth1, active compounds read low 1.02 | locus YDR069C, strain doa4, active compounds read low 1.02 | locus YDR101C, strain arx1, active compounds read low 0.971 | locus YDR137W, strain rgp1, active compounds read low 1.01 | locus YDR150W, strain NUM1, active compounds read low 1.01 | locus YDR159W, strain sac3, active compounds read low 0.974 | locus YDR162C, strain NBP2, active compounds read low 1.04 | locus YDR195W, strain ref2 0.977 | locus YDR297W, strain sur2, active compounds read low 1.01 | locus YDR318W, strain mcm21, active compounds read low 0.977 | locus YDR334W, strain swr1, active compounds read low 1.02 | locus YDR335W, strain msn5, active compounds read low 1.02 | locus YDR363W, strain ESC2, active compounds read low 1 | locus YDR388W, active compounds read low 0.991 | locus YDR392W, strain spt3, active compounds read low 0.958 | locus YDR502C, strain sam2, active compounds read low 0.981 | locus YEL003W, strain gim4, active compounds read low 1.02 | locus YEL037C, strain rad23, active compounds read low 1.02 | locus YEL061C, strain CIN8 (second series), active compounds read low 1.02 | locus YEL061C, strain CIN8, active compounds read low 1.01 | locus YER002W, strain NOP16, active compounds read low 1.01 | locus YER015W, strain faa2, active compounds read low 1.02 | locus YER016W, strain bim1, active compounds read low 1 | locus YER110C, active compounds read low 0.99 | locus YER111C, strain swi4, active compounds read low 1.02 | locus YER155C, strain BEM2 (second series), active compounds read low 0.998 | locus YER155C, strain BEM2, active compounds read low 1 | locus YER167W, strain BCK2, active compounds read low 1.01 | locus YFR010W, strain ubp6, active compounds read low 1.02 | locus YGL078C, strain dbp3, active compounds read low 0.997 | locus YGL086W, strain mad1, active compounds read low 0.985 | locus YGL167C, strain pmr1, active compounds read low 1.02 | locus YGL173C, strain kem1, active compounds read low 1.01 | locus YGL227W, strain vid30, active compounds read low 1.02 | locus YGL240W, strain doc1, active compounds read low 0.986 | locus YGL248W, strain PDE1, active compounds read low 1.01 | locus YGL253W, strain hxk2, active compounds read low 1.01 | locus YGR078C, strain PAC10, active compounds read low 1.02 | locus YGR135W, strain pre9, active compounds read low 0.988 | locus YGR229C, strain SMI1, active compounds read low 1.04 | locus YGR252W, strain gcn5, active compounds read low 0.969 | locus YHR013C, strain ard1, active compounds read low 1.04 | locus YHR027C, strain rpn1, active compounds read low 1.01 | locus YHR030C, strain SLT2, active compounds read low 1 and 0.974 | locus YHR079C, strain IRE1 (second series), active compounds read low 0.981 | locus YHR079C, strain IRE1, active compounds read low 0.971 | locus YHR094C, strain hxt1, active compounds read low 0.994 | locus YHR129C, strain ARP1, active compounds read low 1 | locus YHR142W, strain chs7, active compounds read low 1.04 | locus YHR200W, strain rpn10, active compounds read low 0.986 | locus YIL066C, strain RNR3, active compounds read low 1.01 | locus YIL073C, strain SPO22, active compounds read low 1.01 | locus YIL125W, strain kgd1, active compounds read low 0.997 | locus YIR030C, strain dcg1, active compounds read low 0.994 | locus YJL092W, strain hpr5, active compounds read low 1.02 | locus YJL095W, strain BCK1 (second series), active compounds read low 1.02 | locus YJL095W, strain BCK1, active compounds read low 1.01 and 0.98 | locus YJL115W, strain asf1, active compounds read low 1.01 | locus YJL129C, strain trk1, active compounds read low 1.03 | locus YJL134W, strain LCB3, active compounds read low 1.01 | locus YJL154C, strain vps35, active compounds read low 1.01 | locus YJL164C, strain tpk1, active compounds read low 1.03 | locus YJL166W, strain qcr8, active compounds read low 1.03 | locus YJL168C, strain set2, active compounds read low 0.991 | locus YJL187C, strain SWE1 (second series), active compounds read low 1.01 | locus YJL187C, strain SWE1, active compounds read low 1.01 | locus YJR043C, strain POL32, active compounds read low 0.979 | locus YJR066W, strain TOR1, active compounds read low 0.951
